# ChEMBL document CHEMBL3988442, “University of Dundee, Small-Polar-MMV Screening Library” (2021)
# The whole screen tested about 69,000 compounds, of which about 1,000 (1.4%) showed an effect of 50% or more. The sample holds strong results, similar compounds and a random draw of the others, so the mix is not that of the screen.
# System: Leishmania donovani
# Assay: Leishmania intramacrophage assay
# Assay type: functional, organism-based
# Set-up: scale not given: in the data most compounds retested in dose-response had high values
structure (smiles),measurement,setting,value
O=C(NCCc1ccccc1F)NCC(O)c1cccc(F)c1 (stereo unspecified),Percent Effect,30 µM,19.34%
Cn1cc(C2CC(=O)NC23CCN(C(=O)c2cccnc2)CC3)cn1.O=C(O)C(F)(F)F (stereo unspecified),Percent Effect,"30.3 µM, […]",56.16%
Cc1nc(S(=O)(=O)N2CCC3(CCCCC3)C2)cn1C,Percent Effect,"30.3 µM, […]",-11.17%
COCCn1cc(C(=O)N2CCCC2c2ccncc2)c2ccccc21 (stereo unspecified),Percent Effect,"30.3 µM, […]",-8.376%
CC(C)CN1C[C@H]2N(c3ncccn3)CCC[C@@]2(C(=O)NCC2CC2)C1,Percent Effect,"30.3 µM, […]",11.67%
O=C(NCCc1cccs1)[C@H]1CO[C@H]2CCN(CC3CC3)C[C@H]2C1.O=C(O)C(F)(F)F,Percent Effect,"30.3 µM, […]",18.2%
Cn1ccc(NC(=O)Cc2ccccc2F)n1,Percent Effect,"30.3 µM, […]",-10.05%
Cc1ncc(CN(C)C2CCCN(CCc3ccccc3)C2)n1C (stereo unspecified),Percent Effect,"30.3 µM, […]",22.06%
COCCN1CC[C@H]2CN(Cc3ccc(C)s3)C[C@@H]2C1=O.O=C(O)C(F)(F)F,Percent Effect,"30.3 µM, […]",-9.099%
Cc1nc(NCCSc2ccccn2)c2c(C)noc2n1,Percent Effect,"30.3 µM, […]",23.02%
CCC(Nc1nc(C)nc2onc(C)c12)c1cccs1 (stereo unspecified),Percent Effect,"30.3 µM, […]",50.11%
COCCN1C[C@H]2CC[C@@H]1CN(Cc1cc(=O)c3cc(C)ccc3[nH]1)C2,Percent Effect,"30.3 µM, […]",38.8%
O=C(C(C1CC1)C1CC1)N1CCC(n2ccnn2)CC1,Percent Effect,"30.3 µM, […]",12.14%
CCc1nc2n(n1)CCCC2NC(=O)Nc1cc(OC)ccc1C (stereo unspecified),Percent Effect,"30.3 µM, […]",6.976%
CCc1nc(C)cc(N2CCCC(C(=O)c3ccc(OC)cc3C)C2)n1 (stereo unspecified),Percent Effect,"30.3 µM, […]",50.79%
COc1ccc(C(=O)C2CCCN(c3cnccn3)C2)c(C)c1 (stereo unspecified),Percent Effect,"30.3 µM, […]",7.713%
COc1ccc(C(=O)C2CCCN(c3cc(N)ncn3)C2)c(C)c1 (stereo unspecified),Percent Effect,"30.3 µM, […]",55.56%
COc1ccc(C(=O)C2CCCN(c3nccc(N)n3)C2)c(C)c1 (stereo unspecified),Percent Effect,"30.3 µM, […]",44.3%
COc1ccc(C(=O)C2CCCN(c3cc(OC)ncn3)C2)c(C)c1 (stereo unspecified),Percent Effect,"30.3 µM, […]",27.19%
CC1(C)COCCN1C(=O)CCc1nc(-c2ccncc2)no1,Percent Effect,"30.3 µM, […]",0.2365%
CC1CCN(CC(=O)NC2CCN(C(C)c3ccccc3)CC2)CC1.Cl (stereo unspecified),Percent Effect,"30.3 µM, […]",0.5624%
CCn1ccc(-c2cc(NCCCOc3cccc(C)c3)nc(C)n2)n1,Percent Effect,"30.3 µM, […]",7.258%
CCn1ccc(-c2cc(NCCCOc3ccccc3C)nc(C)n2)n1,Percent Effect,"30.3 µM, […]",56.31%
COc1ccccc1OCCNCCn1cccn1,Percent Effect,30 µM,30.77%
Cc1ccc(C(=O)N2C[C@@H](N3CCN(C)CC3)[C@H]3OCCC[C@H]32)cn1,Percent Effect,"30.3 µM, […]",22.91%
CNC(=O)[C@@H]1C[C@H]2CN(Cc3nccs3)C[C@H]2N1C.O=C(O)C(F)(F)F.O=C(O)C(F)(F)F,Percent Effect,"30 µM, 30.03 µM",9.102%
CC1CN(C(=O)c2cc(=O)[nH]c3ccc(F)cc23)CCO1 (stereo unspecified),Percent Effect,"30.3 µM, […]",-3.043%
CN(C)C[C@@H]1[C@H]2CN(C(=O)c3cc(=O)[nH]c4ccc(F)cc34)C[C@@H]12,Percent Effect,"30.3 µM, […]",55.47%
CN(C)C[C@H]1C[C@@H](CO)CN(C(=O)c2cc(=O)[nH]c3cc(F)ccc23)C1,Percent Effect,"30.3 µM, […]",30.17%
CCOC(=O)C1CCN(c2nccc(-n3nc(C)cc3C)n2)CC1,Percent Effect,"30.3 µM, […]",24.33%
Cc1cnc(N2CC(C(=O)N3CCOCC3)C3(CCOCC3)C2)nc1 (stereo unspecified),Percent Effect,"30.3 µM, […]",0.6566%
Cn1ccc(C(=O)N2CCCC(Cc3cccc4ncccc34)C2)n1 (stereo unspecified),Percent Effect,"30 µM, 30.03 µM",74.08%
COCCNc1cc(-c2cccc(C(=O)O)c2C)c2cc[nH]c2n1,Percent Effect,"30.3 µM, […]",27.05%
Cc1cc(C(=O)NCCN2CCCC(C)C2)nn1C(C)(C)C (stereo unspecified),Percent Effect,"30.3 µM, […]",12.01%
CN(C)C(=O)c1cncnc1-c1ccc(CNC(=O)C2CCCO2)cc1 (stereo unspecified),Percent Effect,"30.3 µM, […]",-46.25%
O=C1CC2(CCN(CC3CCOC3)CC2)CN1Cc1cc(F)cc(F)c1 (stereo unspecified),Percent Effect,"30 µM, 30.03 µM",41.14%
O=C1CC2(CCN(CC3CC3)CC2)CN1Cc1cc(F)cc(F)c1,Percent Effect,"30.3 µM, […]",59.82%
O=C1CC2(CCN(CCO)CC2)CN1Cc1cc(F)cc(F)c1,Percent Effect,"30 µM, 30.03 µM",24.96%
Cc1cc(C(N)=O)c2c(Br)cccc2n1,Percent Effect,"30.3 µM, […]",-10.76%
c1cnn(CC2CN(c3ncnc4sccc34)CCO2)c1 (stereo unspecified),Percent Effect,"30 µM, 30.03 µM",57.28%
Cc1cnn(CC2CN(c3ncnc4[nH]ccc34)CCO2)c1 (stereo unspecified),Percent Effect,30 µM,4.128%
c1nc(N2CCOC(Cn3cncn3)C2)c2sccc2n1 (stereo unspecified),Percent Effect,"30.3 µM, […]",23.8%
Cc1cnn(CC2CN(c3ncnc4ccccc34)CCO2)c1 (stereo unspecified),Percent Effect,"30 µM, 30.03 µM",53.49%
Cc1cnn(CC2CN(c3ncnc4ccsc34)CCO2)c1 (stereo unspecified),Percent Effect,"30 µM, 30.03 µM",66.34%
c1cnn(CC2CN(c3ncnc4ccsc34)CCO2)c1 (stereo unspecified),Percent Effect,"30 µM, 30.03 µM",45.92%
c1ccc2c(N3CCOC(Cn4cccn4)C3)ncnc2c1 (stereo unspecified),Percent Effect,"30.3 µM, […]",-0.8022%
c1cnn(CC2CN(c3ncnc4[nH]ccc34)CCO2)c1 (stereo unspecified),Percent Effect,30 µM,1.835%
CN(C)CC1CN(c2ncnc3ccsc23)CCO1 (stereo unspecified),Percent Effect,"30.3 µM, […]",16.39%
Cc1nc2cc(C(=O)N(CCC#N)CC3CCCO3)ccc2[nH]1 (stereo unspecified),Percent Effect,"30.3 µM, […]",5.976%
Cc1nn(C)c(C)c1OCC(=O)NCC(O)Cc1ccccc1 (stereo unspecified),Percent Effect,"30.3 µM, […]",-11.07%
CC(C)(C)CC(=O)NS(=O)(=O)c1ccc(F)cc1C(F)(F)F,Percent Effect,"30.3 µM, […]",3.58%
CNS(=O)(=O)c1ccc(C(=O)N2CCCC2c2ccccc2C)o1 (stereo unspecified),Percent Effect,30 µM,17.32%
O=C(Cn1ccc2sccc2c1=O)NCCCc1ccccc1,Percent Effect,"30.3 µM, […]",1.811%
Cc1cccc(CN2CCCC3(CCN(CC(=O)N(C)C)C3=O)C2)n1.O=C(O)C(F)(F)F (stereo unspecified),Percent Effect,"30.3 µM, […]",-21.17%
Cc1ccc(C(=O)Nc2ccc3c(c2)N(C)CCN(C)C3)c(=O)[nH]1,Percent Effect,"30.3 µM, […]",4.534%
NC1(CN2CCCCC2)CCCCC1,Percent Effect,"30.3 µM, […]",-14.65%
Cc1nc(CN2CCCn3c(nc(Cn4cncn4)cc3=O)C2)cs1.O=C(O)C(F)(F)F,Percent Effect,"30.3 µM, […]",16.7%
CCOC(=O)Cc1n[nH]c(-c2cncc(Br)c2)n1,Percent Effect,"30.3 µM, […]",100.5%
CCNC(=O)Cc1n[nH]c(-c2cncc(Br)c2)n1,Percent Effect,"30.3 µM, […]",-72.67%
CNC(=O)Cc1n[nH]c(-c2cncc(Br)c2)n1,Percent Effect,"30.3 µM, […]",-1.104%
Cc1oncc1C(=O)N1CCC(O)(CN2CCOCC2)C(C)(C)C1 (stereo unspecified),Percent Effect,"30.3 µM, […]",22.16%
COc1cccc(CN(C)Cc2nc3c(cnn3C)c(=O)[nH]2)c1OC,Percent Effect,"30.3 µM, […]",-6.431%
COc1cc(NC2CCN(C3CCS(=O)(=O)CC3)CC2)ncn1,Percent Effect,"30.3 µM, […]",36.7%
Cc1nc2[nH]cnc(Nc3ccn(C)n3)c-2n1,Percent Effect,"30.3 µM, […]",-6.289%
Cc1nc2[nH]cnc(Nc3cnn(C)c3)c-2n1,Percent Effect,"30.3 µM, […]",10.52%
Cc1nc2[nH]cnc(Nc3cc(C)n(C)n3)c-2n1,Percent Effect,"30.3 µM, […]",75.58%
